# The whole screen tested about 340,000 compounds, of which about 530 (0.16%) were called active. Roughly 2% stayed inconclusive and do not appear here. Many of the other results were omitted from the sample, so actives are more common in it than they were. Unmarked numbers belong to inactive results. Rule as the data show it: active = activity change below about -80%; inconclusive = between about -30% and that limit; inactive = weaker than that.
# Test: Small Molecules that selectively kill Giardia lamblia: qHTS;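 also: parasites exposed to compound for two days anaerobically before the ATP read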
# Conditions: Giardia lamblia trophozoite viability; at 7.66 µM; hits give low values
# Text: Giardia lamblia is a human pathogen afflicting impoverished nations, and the most common cause of outbreaks of diarrhea in the United States. Giardia has been classified by the CDC as a category B bioterrorism organism. The favored anti giardiasis drugs in the US are metronidazole or tinidazole, compounds that have undesirable side effects. Moreover, increasing resistance to drug regimes and recurrence are a concern. It is thus clear that alternative drug treatments are needed.
# In a collaboration between the University of Maryland, College Park and the NIH Chemical Genomics Center, a bioluminescence Giardia viability assay based on the trophozoites' ATP content was developed. This assay is suitable for high throughput screening, and miniaturized the assay for compound screening in 1536-well plates. The goal of the project is to screen the Molecular Libraries Small Molecule Repository (MLSMR) for compounds that selectively kill Giardia trophozoites.
# NIH Chemical Genomics Center [NCGC]
# NIH Molecular Libraries Probe Centers Network [MLPCN]
# Assay Submitter (PI): Osnat Herzberg, University of Maryland, College Park, MD.
# 1. Dispense 2 ul/well media
# 2. Dispense 23 nl/well compounds
# 3. Dispense 4 ul/well Giardia trophozoites at a concentration of 100 cells/well
# 4. Incubate 48 hrs at 37 deg C anaerobically
# 5. Dispense 4 ul/well ATPLite 1-Step Luminescence assay kit
# 6. Incubate 15-30 min at room temperature
# 7. Read luminescence signal on ViewLux plate reader
# % is scaled to controls: 0 for no effect and ±100 for the full control effect.
row,Compound,activity change
1,O=P1(Oc2ccccc2)CC(O)C(O)C(COCc2ccccc2)O1 (stereo not given),11%
2,CO[C@H]1[C@@H](O)[C@@H](C)O[C@H](O[C@H]2[C@H](Oc3cccc4c(O)c5c(=O)oc6ccc(C)c7c(=O)oc(c34)c5c67)O[C@H](C)[C@H](O)[C@@H]2O)[C@@H]1O,0.803%
3,CN(c1ccccc1)c1ccc([N+](=O)[O-])c2nonc12,-83.4% (active)
4,CCN(CC)c1ccc([N+](=O)[O-])c2cccnc12,-13.7%
5,COc1cc([C@@H]2c3cc4c(cc3[C@H](OC(C)=O)[C@H]3COC(=O)[C@H]23)OCO4)cc(OC)c1OC,-7.09%

# Reference: PubChem BioAssay AID540267 (National Center for Advancing Translational Sciences (NCATS), 2011)
